# Measurements as given in the supplement of paper PMC8728848.
# Many of the other results were omitted from the sample, so the strongest signals are more common in it than they were.
# Columns and labels:
# Assay in all cases: glycan array binding signal (z-score within array); higher = stronger binding
# Conditions in all cases: glycan notation: IUPAC condensed, linker removed
# [1] = target: GlcNAc6S(b1-3)Gal(b1-4)GlcNAc
# Method in brief: (§1)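 The Consortium for Functional Glycomics database supplied 3228 glycan arrays, of which those lacking an available protein sequence were dropped. The binding signal, a within-array Z-score, was averaged across arrays of the same protein sequence and across linkers. Negative scores can be read as non-binding.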
# Kdn(a2-3)Gal(b1-4)GlcNAc = target: Kdn(a2-3)Gal(b1-4)GlcNAc
# Method in brief: as §1
# [2] = target: Man(a1-2)Man(a1-6)[Man(a1-3)]Man(a1-6)[Man(a1-2)Man(a1-2)Man(a1-3)]Man
# Method in brief: as §1
# [3] = target: Neu5Ac(a2-3)Gal(b1-3)GlcNAc(b1-2)Man(a1-3)[Neu5Ac(a2-3)Gal(b1-3)GlcNAc(b1-2)Man(a1-6)]Man(b1-4)GlcNAc(b1-4)GlcNAc
# Method in brief: as §1
# [4] = target: Neu5Ac(a2-3)Gal(b1-3)[Fuc(a1-4)]GlcNAc(b1-3)Gal(b1-3)[Fuc(a1-4)]GlcNAc
# Method in brief: as §1
# [5] = target: Neu5Ac(a2-3)Gal(b1-4)GlcNAc(b1-2)[Neu5Ac(a2-3)Gal(b1-4)GlcNAc(b1-6)]Man(a1-6)[Neu5Ac(a2-3)Gal(b1-4)GlcNAc(b1-2)Man(a1-3)][GlcNAc(b1-4)]Man(b1-4)GlcNAc(b1-4)GlcNAc
# Method in brief: as §1
# [6] = target: Neu5Ac(a2-3)Gal(b1-4)GlcNAc(b1-3)Gal(b1-4)GlcNAc(b1-6)[Gal(b1-3)]GalNAc
# Method in brief: as §1
# [7] = target: Neu5Ac(a2-3)[GalNAc(b1-4)]Gal(b1-4)GlcNAc(b1-3)GalNAc
# Method in brief: as §1
# Neu5Ac(a2-6)Gal = target: Neu5Ac(a2-6)Gal
# Method in brief: as §1
# [8] = target: Neu5Ac(a2-6)Gal(b1-3)GlcNAc(b1-3)[Gal(b1-4)GlcNAc(b1-6)]Gal(b1-4)Glc
# Method in brief: as §1
# [9] = target: Neu5Ac(a2-6)Gal(b1-4)GlcNAc
# Method in brief: as §1
# [10] = target: Neu5Ac(a2-6)Gal(b1-4)GlcNAc(b1-2)Man(a1-3)Man(b1-4)GlcNAc(b1-4)GlcNAc
# Method in brief: as §1
# [11] = target: Neu5Ac(a2-6)Gal(b1-4)GlcNAc(b1-2)Man(a1-3)[Neu5Ac(a2-6)Gal(b1-4)GlcNAc(b1-2)Man(a1-6)]Man(b1-4)GlcNAc(b1-4)GlcNAc
# Method in brief: as §1
# [12] = target: Neu5Ac(a2-6)Gal(b1-4)GlcNAc(b1-3)Gal(b1-4)GlcNAc(b1-3)Gal(b1-4)GlcNAc(b1-2)Man(a1-3)[Neu5Ac(a2-6)Gal(b1-4)GlcNAc(b1-3)Gal(b1-4)GlcNAc(b1-3)Gal(b1-4)GlcNAc(b1-2)Man(a1-6)]GalNAc
# Method in brief: as §1
# [13] = target: Neu5Ac(a2-6)Gal(b1-4)GlcNAc(b1-3)GalNAc
# Method in brief: as §1
# [14] = target: Neu5Ac(a2-6)Gal(b1-4)GlcNAc(b1-6)[Gal(b1-3)]GalNAc
# Method in brief: as §1
# Neu5Ac(a2-6)GalNAc = target: Neu5Ac(a2-6)GalNAc
# Method in brief: as §1
# [15] = target: Neu5Ac(a2-6)GlcNAc(b1-4)GlcNAc(b1-4)GlcNAc
# Method in brief: as §1
# Neu5Ac(a2-8)Neu5Ac = target: Neu5Ac(a2-8)Neu5Ac
# Method in brief: as §1
# [16] = target: Neu5Ac(a2-8)Neu5Ac(a2-3)Gal(b1-4)Glc
# Method in brief: as §1
# [17] = target: Neu5Ac(a2-8)Neu5Gc(a2-3)Gal(b1-4)GlcNAc
# Method in brief: as §1
# [18] = target: Neu5Gc(a2-3)Gal(b1-4)GlcNAc(b1-3)Gal(b1-4)GlcNAc(b1-2)Man(a1-3)[Neu5Gc(a2-3)Gal(b1-4)GlcNAc(b1-3)Gal(b1-4)GlcNAc(b1-2)Man(a1-6)]Man(b1-4)GlcNAc(b1-4)GlcNAc
# Method in brief: as §1
# [19] = target: Neu5Gc(a2-8)Neu5Gc(a2-6)Gal(b1-4)GlcNAc
# Method in brief: as §1
# [20] = target: Fuc(a1-2)Gal(b1-4)[Fuc(a1-3)]GlcNAc(b1-3)Gal(b1-4)Glc
# Method in brief: as §1
# [21] = target: Fuc(a1-2)[Gal(a1-3)]Gal(b1-4)GlcNAc(b1-3)Gal(b1-4)Glc
# Method in brief: as §1
# [22] = target: Fuc(a1-3)[Gal3S(b1-4)]Glc
# Method in brief: as §1
# Fuc(a1-6)GlcNAc = target: Fuc(a1-6)GlcNAc
# Method in brief: as §1
# [23] = target: Gal(b1-4)GlcNAc(b1-3)[Gal(b1-4)GlcNAc(b1-6)]Gal(b1-4)GlcNAc(b1-3)[Gal(b1-4)GlcNAc(b1-6)]Gal(b1-4)GlcNAc(b1-3)[Gal(b1-4)GlcNAc(b1-6)]Gal(b1-4)GlcNAc(b1-3)[Gal(b1-4)GlcNAc(b1-6)]Gal(b1-4)GlcNAc(b1-3)Gal(b1-4)Glc
# Method in brief: as §1
# [24] = target: Glc(b1-3)Glc(b1-3)Glc(b1-3)Glc(b1-3)Glc(b1-3)Glc(b1-3)Glc
# Method in brief: as §1
# Glc(b1-4)Glc = target: Glc(b1-4)Glc
# Method in brief: as §1
# [25] = target: Glc(b1-4)Glc(b1-4)Glc(b1-4)Glc(b1-4)Glc(b1-4)Glc(b1-4)Glc(b1-4)Glc(b1-4)Glc
# Method in brief: as §1
# [26] = target: Glc(b1-4)Glc(b1-4)Glc(b1-4)Glc(b1-4)Glc(b1-4)Glc(b1-4)Glc(b1-4)Glc(b1-4)Glc(b1-4)Glc
# Method in brief: as §1
# [27] = target: GlcNAc(a1-4)Gal(b1-3)[Fuc(a1-2)]Gal
# Method in brief: as §1
# [28] = target: Kdn(a2-3)[GalNAc(b1-4)]Gal(b1-3)GlcNAc
# Method in brief: as §1
# Man(a1-6)Man = target: Man(a1-6)Man
# Method in brief: as §1
# [29] = target: Neu5Ac(a2-3)Gal(b1-4)GlcNAc(b1-2)Man(a1-3)[Neu5Ac(a2-3)Gal(b1-4)GlcNAc(b1-2)Man(a1-6)]Man(b1-4)GlcNAc(b1-4)[Fuc(a1-6)]GlcNAc
# Method in brief: as §1
# [30] = target: Neu5Ac(a2-3)Gal(b1-4)GlcNAc6S(b1-3)Gal6S(b1-3)GlcNAc6S
# Method in brief: as §1
# [31] = target: Neu5Ac(a2-3)Gal(b1-4)[Fuc(a1-3)]GlcNAc(b1-3)Gal(b1-4)Glc
# Method in brief: as §1
# [32] = target: Neu5Ac(a2-3)Gal6S(b1-4)[Fuc(a1-3)]GlcNAc6S(b1-3)Gal(b1-4)Glc
# Method in brief: as §1
# [33] = target: Neu5Ac(a2-3)[GalNAc(b1-4)]Gal(b1-3)GalNAc(b1-4)[Neu5Ac(a2-3)]Gal(b1-4)Glc
# Method in brief: as §1
# [34] = target: Neu5Ac(a2-3)[GalNAc(b1-4)]Gal(b1-4)Glc
# Method in brief: as §1
# Neu5Ac(a2-6)Gal(b1-4)Glc = target: Neu5Ac(a2-6)Gal(b1-4)Glc
# Method in brief: as §1
# [35] = target: Neu5Ac(a2-8)Neu5Ac(a2-3)Gal(b1-3)GalNAc(b1-4)[Neu5Ac(a2-8)Neu5Ac(a2-3)]Gal(b1-4)Glc
# Method in brief: as §1
# [36] = target: Neu5Gc(a2-3)Gal(b1-3)GlcNAc(b1-3)Gal(b1-4)Glc
# Method in brief: as §1
# [37] = target: Neu5Gc(a2-3)[GalNAc(b1-4)]Gal
# Method in brief: as §1
# [38] = target: Neu5Gc(a2-6)Gal(b1-3)GlcNAc(b1-3)Gal(b1-4)Glc
# Method in brief: as §1
# [39] = target: Neu5Gc(a2-6)Gal(b1-4)GlcNAc(b1-2)Man(a1-3)[Neu5Gc(a2-6)Gal(b1-4)GlcNAc(b1-2)Man(a1-6)]Man(b1-4)GlcNAc(b1-4)GlcNAc
# Method in brief: as §1
# Neu5Gc(a2-6)GalNAc = target: Neu5Gc(a2-6)GalNAc
# Method in brief: as §1
# [40] = target: Xyl(a1-6)Glc(b1-4)[Xyl(a1-6)]Glc(b1-4)[Xyl(a1-6)]Glc(b1-4)Glc
# Method in brief: as §1
binder,measurement,setting,value
"HopZSSI-T (Helicobacter pylori), B5Z6D0 (protein) MGSSHHHHHHSSGLVPRGSHMENLYFQGEDNGFFISAGYQIGEAAQMVKNTGELKKLSDTYENLSNLLTNFNNLNQAVTNASSPSEINAAIDNLKANTQGLTGEKTNSPAYQAVYLALNAAVGLWNVIAYNVQCGPGNSSQQSVTFEGQPGHNSSSINCNLTGYNNGVSGPLSIDNFKQLNQAYQVLQQALKQGVPVLNNTNQKIEVKVTTQTNGQSSKETTTTTTTNDAQTLLQEASKMIDVLTTNCPWVNHNPGQNGGAPWGLIRQECVSGFATEFSAVTSMIKNAQEIVTQAQSLNANQNNQNAPQDFNPYTSADRAFAQNMLNHAQAQAKILELADQMKKDLNTIPSQFITNYLAACRIDGTTPSQGVTNNTWGAGCAYVEETITALNNSLAHFGTQAEQIKQSELLARTILDFRGSLSTLNSTYNSITTTASNTPNSPFLKNLISQSTNPNNPGGLQAVYQVNQSAYSQLLSATQELGHNPFRRIGLISSQT",glycan array binding signal (z-score),[1],-0.089
same,glycan array binding signal (z-score),Kdn(a2-3)Gal(b1-4)GlcNAc,0.049
same,glycan array binding signal (z-score),[2],-0.645
same,glycan array binding signal (z-score),[3],-0.396
same,glycan array binding signal (z-score),[4],-0.391
same,glycan array binding signal (z-score),[5],0.342
same,glycan array binding signal (z-score),[6],0.966
same,glycan array binding signal (z-score),[7],0.891
same,glycan array binding signal (z-score),Neu5Ac(a2-6)Gal,0.007
same,glycan array binding signal (z-score),[8],-0.472
same,glycan array binding signal (z-score),[9],-0.343
same,glycan array binding signal (z-score),[10],-0.42
same,glycan array binding signal (z-score),[11],-0.19
same,glycan array binding signal (z-score),[12],0.709
same,glycan array binding signal (z-score),[13],0.356
same,glycan array binding signal (z-score),[14],3.23
same,glycan array binding signal (z-score),Neu5Ac(a2-6)GalNAc,2.01
same,glycan array binding signal (z-score),[15],-0.141
same,glycan array binding signal (z-score),Neu5Ac(a2-8)Neu5Ac,0.598
same,glycan array binding signal (z-score),[16],-0.031
same,glycan array binding signal (z-score),[17],-0.272
same,glycan array binding signal (z-score),[18],1.53
same,glycan array binding signal (z-score),[19],0.181
"MIC1 (Toxoplasma gondii), O00834 (protein) VGPEAYGEASHSHSPASGRYIQQMLDQRCQEIAAELCQSGLRKMCVPSSRIVARNAVGITHQNTLQWRCFDTASLLESNQENNGVNCVDDCGHTIPCPGGVHRQNSNHATRHEILSKLVEEGVQRFCSPYQASANKYCNDKFPGTIARRSKGFGNNVEVAWRCYEKASLLYSVYAECASNCGTTWYCPGGRRGTSTELDKRHYTEEEGIRQAIGSVDSPCSEVEVCLPKDENPPLCLDESGQISRT",glycan array binding signal (z-score),[20],-0.296
same,glycan array binding signal (z-score),[21],-0.253
same,glycan array binding signal (z-score),[22],-0.041
same,glycan array binding signal (z-score),Fuc(a1-6)GlcNAc,-0.287
same,glycan array binding signal (z-score),[23],-0.287
same,glycan array binding signal (z-score),[24],-0.287
same,glycan array binding signal (z-score),Glc(b1-4)Glc,-0.287
same,glycan array binding signal (z-score),[25],-0.287
same,glycan array binding signal (z-score),[26],-0.287
same,glycan array binding signal (z-score),[27],-0.299
same,glycan array binding signal (z-score),[28],-0.274
same,glycan array binding signal (z-score),Man(a1-6)Man,-0.312
same,glycan array binding signal (z-score),[29],2.46
same,glycan array binding signal (z-score),[30],4.52
same,glycan array binding signal (z-score),[31],0.087
same,glycan array binding signal (z-score),[32],2.46
same,glycan array binding signal (z-score),[33],1.29
same,glycan array binding signal (z-score),[34],2.98
same,glycan array binding signal (z-score),Neu5Ac(a2-6)Gal(b1-4)Glc,-0.342
same,glycan array binding signal (z-score),[35],-0.411
same,glycan array binding signal (z-score),[36],2.33
same,glycan array binding signal (z-score),[37],4.78
same,glycan array binding signal (z-score),[38],2.08
same,glycan array binding signal (z-score),[39],0.198
same,glycan array binding signal (z-score),Neu5Gc(a2-6)GalNAc,4.8
same,glycan array binding signal (z-score),[40],-0.287
